PubChem BioAssay AID1259240 (Keith Lab, Institute of Cancer Science, University of …, 2017)
A number with no mark means an inactive call. Activity calls are given as the source filed them. Rule as the data show it: active = fold change mostly below about -2 (no sharp cut-off); inactive = mostly above about -1.8.

assay: modulation of TERT promoter-driven luciferase – cell-based, luciferase reporter, human, primary screen (AID 1259240); settings: A2780 TERT promoter luciferase reporter, 16 h; at 20 µM, fold versus average of vehicle-only wells

Row | SMILES | fold change
1 | CC1CCCC(C)N1C(=O)CN1C(=O)COc2ccc(S(=O)(=O)N3CCCCCC3)cc21 (stereo not given) | -1.25
2 | CCOC(=O)N1CCC(Nc2c(NC3CCC(C)CC3)c(=O)c2=O)CC1 (stereo not given) | 1.1
3 | Cc1ccc(N2CN=c3s/c(=C4\C(=O)Nc5ccccc54)c(=O)n3C2)cc1 | -1.33
4 | Cc1nc2c(-c3ccc(F)cc3)c(C)nn2c(C)c1CCC(=O)NCc1ccc2c(c1)OCO2 | 1.02
5 | COc1ccc(N2CN=c3s/c(=C4\C(=O)N(C)c5ccccc54)c(=O)n3C2)cc1 | -1.56
6 | O=C(NCc1ccccc1Cl)c1c(-n2cccc2)sc2c1CCC2 | -1.05
7 | CCCCN(C)C(=O)Cn1c(=O)oc2cc(S(=O)(=O)N3CC(C)CC(C)C3)ccc21 (stereo not given) | 1.08
8 | CCCN(CCC)c1c(NC2CCN(C(=O)OCC)CC2)c(=O)c1=O | -1.25
9 | Cc1cc(/C=C2/SC(=S)N(CC(=O)O)C2=O)c(C)n1-c1ccncc1 | -3.58 (active)
10 | CCOC(=O)C1=C(CS(=O)(=O)c2ccc(C)cc2)NC(=O)NC1c1ccc(OC)cc1OC (stereo not given) | -1.29
11 | CN(CC(=O)NCc1ccco1)S(=O)(=O)c1ccc2c(c1)c(=O)n(C)c(=O)n2C | -1.15
12 | Cc1cc(C)n(-c2nc3ccccc3n3cnnc23)n1 | -1.18
13 | O=C(Cn1c(=O)c(C(F)(F)F)nc2ccccc21)N1CCCC1 | -1.02
14 | Cc1nc2cc(-c3ccccc3)nn2c(C)c1CCC(=O)O | -6.77 (active)
15 | CCOC(=O)N1CCC(Nc2c(N3CC(C)CC(C)C3)c(=O)c2=O)CC1 (stereo not given) | 1.09
